From PubChem
The entries come from a sample that favours hits as a whole.
NTMT1 inh: inhibitors of human N-terminal methyltransferase NTMT1; NTMT1 MTase-Glo SAH luminescence, purified enzyme; Potency, µM (titrated, usually from 114 µM), for inactives: top-dose activity change, negative = inhibition, usual class: inhibitors; hit rate 2.5% among 59,000; Q9BV86; AID 1645870;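 note: potency is the fitted concentration of half-maximal effect; plate controls were DMSO vehicle for no effect and no enzyme for full effect; nearly all actives have a fitted effect of over 65% in size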
DYRK1A inh-1: blocks recombinant human DYRK1A kinase activity; shares compounds with NTMT1 inh; recombinant DYRK1A, Kinase-Glo ATP depletion luminescence; Potency, µM (top dose mostly 76.9 µM), for inactives: at the top dose activity change, negative = inhibition, most hits filed as inhibitors; hit rate 80% among 100; AID 2705
CLK4 inh-1: confirmation of human CLK4 kinase inhibitors, SAR round 2 | hit rate 90% among 90 | shares compounds with NTMT1 inh | AID 493204 | Potency, µM (top dose mostly 76.9 µM), for inactives: top-dose activity, negative = inhibition, hits mostly inhibitors | recombinant Clk4, Kinase-Glo ATP luminescence, 4.5 h
Target sequence (Q9HAZ1 whole entry, looked up): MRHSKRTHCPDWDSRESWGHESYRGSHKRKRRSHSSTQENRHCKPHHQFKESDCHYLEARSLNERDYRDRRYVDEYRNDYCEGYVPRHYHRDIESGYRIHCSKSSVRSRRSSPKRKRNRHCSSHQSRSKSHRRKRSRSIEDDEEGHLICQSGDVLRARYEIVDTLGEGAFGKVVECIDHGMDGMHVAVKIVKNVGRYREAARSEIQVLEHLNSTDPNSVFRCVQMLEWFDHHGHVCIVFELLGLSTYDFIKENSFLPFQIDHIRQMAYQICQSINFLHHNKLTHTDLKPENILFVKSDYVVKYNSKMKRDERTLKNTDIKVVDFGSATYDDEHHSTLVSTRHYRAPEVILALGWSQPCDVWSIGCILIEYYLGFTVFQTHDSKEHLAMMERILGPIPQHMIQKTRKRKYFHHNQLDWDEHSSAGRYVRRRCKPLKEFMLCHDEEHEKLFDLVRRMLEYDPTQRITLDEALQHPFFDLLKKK
CLK4 inh-2: CLK4 kinase inhibition, SAR round 2 | shares compounds with NTMT1 inh | Reaction Biology kinase assay, 10 uM ATP | Potency, µM, most hits filed as inhibitors | hit rate 100% among 65 | AID 504421; calls by dose curve
DYRK1A inh-2: inhibitors of human DYRK1A kinase. shares compounds with NTMT1 inh. Reaction Biology kinase assay, 10 uM ATP. Potency, µM, usual class: inhibitors. hit rate 90% among 65. AID 504424;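 active = compounds that showed inhibition of Dyrk1a and received a fitted potency; inactive = compounds that showed no inhibition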
CLK2 inh: CLK2 kinase inhibition | shares compounds with NTMT1 inh | Reaction Biology kinase assay, 10 uM ATP | Potency, µM, usual class: inhibitors | hit rate 90% among 65 | AID 504427;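 active = compound that inhibits Clk2 kinase in the dose series, with an IC50 potency reported; inactive = no inhibition seen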
CLK3 RBC: blocks human CLK3 kinase activity; Potency, µM, usual class: inhibitors; hit rate 40% among 65; recombinant CLK3 kinase assay, 10 uM ATP; shares compounds with NTMT1 inh;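 active = compounds that inhibited Clk3 enough in the ten-dose series to give a half-maximal potency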
DYRK1B RBC: DYRK1B kinase inhibition. shares compounds with NTMT1 inh. Recombinant Dyrk1b kinase assay, 10 uM ATP. Potency, µM, hits mostly inhibitors. hit rate 80% among 65. AID 504429;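 active = compounds whose dose response shows an inhibitor phenotype against the kinase Dyrk1b; inactive = compounds showing no inhibitor phenotype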
CLK1 RBC: CLK1 kinase inhibition; Potency, µM, actives largely listed as inhibitors; recombinant Clk1 kinase assay, 10 uM ATP; AID 504430; hit rate 90% among 65; shares compounds with NTMT1 inh;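 active = compounds that block the splicing kinase Clk1 enough to give a fitted half-inhibition concentration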
Sfp qHTS opt: inhibitors of Bacillus subtilis Sfp PPTase, optimization followup; shares compounds with NTMT1 inh; purified Sfp PPTase enzyme activity, qHTS; Potency, µM (doses to about 114 µM), for inactives: at the top dose activity change, negative = inhibition, most hits filed as inhibitors; hit rate 78% among 230; AID 540350
Bsub HM489 growth: Sfp PPTase inhibitors: growth inhibition of B. subtilis HM489. shares compounds with NTMT1 inh. B. subtilis HM489 (acpS-) growth, BacTiter-Glo, 5 h. Potency, µM (doses to about 114 µM), inactives show top-dose activity change, negative = inhibition, actives largely listed as inhibitors. hit rate 50% among 220. AID 540353
Sfp gel opt: inhibits B. subtilis Sfp PPTase in gel assay | shares compounds with NTMT1 inh | purified Sfp PPTase, gel-based product detection | hit rate 54% among 220 | Potency, µM (top dose mostly 250 µM), without a hit: at the top dose activity change, negative = inhibition, hits mostly inhibitors | AID 540355
Sfp inh SAR2: Sfp phosphopantetheinyl transferase inhibition, SAR round 2 | shares compounds with NTMT1 inh | hit rate 87% among 230 | purified Sfp enzyme, PPTase activity, qHTS | Potency, µM (series often up to 57.1 µM), for the others: at the highest dose activity change, negative = inhibition, actives largely listed as inhibitors
HSD17B4 inh: inhibits human HSD17B4, off-target for HPGD inhibitors; shares compounds with NTMT1 inh; purified HSD17B4, estradiol/NAD+, NADH fluorescence; Potency, µM (top dose mostly 57.1 µM), for the others: at the highest dose activity change, negative = inhibition, usual class: inhibitors; hit rate 10% among 230; AID 743187
ALDH1A1 inh: ALDH1A1 (human) inhibition, HPGD counter-screen; recombinant ALDH1A1, NADH fluorescence, propionaldehyde/NAD+; shares compounds with NTMT1 inh; hit rate 93% among 230; Potency, µM (doses to about 57.1 µM), without a hit: top-dose activity change, negative = inhibition, usual class: inhibitors
* hit, by the source's call; [ ] = another dose, or the depositor's remark. Unless noted, calls come from the whole dose curve; as a rule, active = well fitted curve in the direction sought with a large enough effect; inconclusive = small, poorly fitted or top-dose-only effect, or another doubt; inactive = no such curve, though single readings can be large; an effect the other way counts as inactive or inconclusive.

COc1ccc(N2CCN(C(=S)Nc3cc(C)ccn3)CC2)cc1 was read as NTMT1 inh 50.1µM*, Sfp qHTS opt 11.8µM*, Bsub HM489 growth 33.2µM*, Sfp gel opt -33.2%, Sfp inh SAR2 10.2µM*, HSD17B4 inh -5.9% and ALDH1A1 inh 6.81µM*.
`Clc1ccccc1-c1ccc2ncnc(NCc3ccc4c(c3)OCO4)c2c1` gave NTMT1 inh 3.4%.
`COc1cc(O)c(C(CC(=O)N2CCC(c3ccccc3)CC2)c2ccc3c(c2)OCO3)c(OC)c1` (configuration not stated) gave NTMT1 inh 2.8%.
Screening c1nc(NCC2CCCCC2)c2cc(-c3ccc4c(c3)OCO4)ccc2n1 returned NTMT1 inh inconclusive, CLK4 inh-1 0.0733µM*, CLK4 inh-2 0.147*, DYRK1A inh-2 0.186µM*, CLK2 inh 0.86µM*, CLK3 RBC 5.3µM*, DYRK1B RBC 1.07µM* and CLK1 RBC 0.507µM*.
Cc1ccnc(NC(=S)N2CCN(c3ccc(N)cc3)CC2)c1 was read as NTMT1 inh inconclusive, Sfp qHTS opt inconclusive, Bsub HM489 growth inconclusive, Sfp gel opt -46.0%, Sfp inh SAR2 10.2µM*, HSD17B4 inh inconclusive and ALDH1A1 inh 9.61µM*.
`NCCNc1ncnc2ccc(-c3ccc4c(c3)OCO4)cc12` gave DYRK1A inh-1 0.184µM*, CLK4 inh-2 8.44*, DYRK1A inh-2 5.47µM*, CLK2 inh 6.42µM*, CLK3 RBC 15µM*, DYRK1B RBC inactive and CLK1 RBC 5.56µM*.
`Cc1ccc(C2=NN(CC(=O)N(C)C(C)c3ccco3)C(=O)C2)cc1` (configuration not stated) gave NTMT1 inh -2.8%[57.5 µM].
For c1nc(N2CCNCC2)c2cc(-c3ccc4c(c3)OCO4)ccc2n1 the results were NTMT1 inh inconclusive and CLK4 inh-1 0.583µM*.
Screening CN(C)CCCNc1ncnc2ccc(-c3ccc4c(c3)OCO4)cc12 returned NTMT1 inh inconclusive and CLK4 inh-1 1.04µM*.
Screening CN(CC1CCCCC1)c1ncnc2ccc(-c3ccc4c(c3)OCO4)cc12 returned CLK4 inh-1 0.0582µM*.
Screening Fc1cccc(CNc2ncnc3ccc(-c4ccc5c(c4)OCO5)cc23)c1 returned NTMT1 inh 2.3%.
